The source of these data is PubChem BioAssay AID488847 (NMMLSC, 2010).

Hit rate of the full screen: of about 330,000 compounds, about 1,900 (0.58%) were called active.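 How the source made its calls: active means inhibition of aptamer binding above 40%, roughly 3 SD of noise, on plates passing a quality check; inactive means the rest.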 Only a selection was taken, and actives are over-represented in it overall.

Sequence of Beta-adrenergic receptor kinase 1 (Homo sapiens) (P25098 whole entry, looked up): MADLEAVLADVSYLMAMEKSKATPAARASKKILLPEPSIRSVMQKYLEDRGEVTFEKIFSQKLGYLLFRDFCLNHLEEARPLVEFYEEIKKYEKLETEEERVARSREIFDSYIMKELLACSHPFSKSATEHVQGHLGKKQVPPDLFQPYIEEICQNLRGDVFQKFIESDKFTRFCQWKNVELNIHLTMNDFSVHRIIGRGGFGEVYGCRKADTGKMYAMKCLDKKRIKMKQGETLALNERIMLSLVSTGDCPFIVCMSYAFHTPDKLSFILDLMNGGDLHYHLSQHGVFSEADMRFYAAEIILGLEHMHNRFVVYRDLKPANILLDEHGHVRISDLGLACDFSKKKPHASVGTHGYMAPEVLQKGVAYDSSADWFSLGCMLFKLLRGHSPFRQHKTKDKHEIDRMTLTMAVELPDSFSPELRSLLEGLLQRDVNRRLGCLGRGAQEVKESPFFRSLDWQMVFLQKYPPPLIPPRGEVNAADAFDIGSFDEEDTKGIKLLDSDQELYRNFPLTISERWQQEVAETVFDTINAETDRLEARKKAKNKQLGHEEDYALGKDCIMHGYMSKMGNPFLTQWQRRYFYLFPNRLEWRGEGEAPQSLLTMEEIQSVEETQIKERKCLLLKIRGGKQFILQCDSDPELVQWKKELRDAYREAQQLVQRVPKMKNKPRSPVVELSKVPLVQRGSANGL

The assay concerns the target Beta-adrenergic receptor kinase 1 (Homo sapiens) (UniProt P25098). As to the kind of experiment: compounds blocking aptamer binding on GRK2 – biochemical, human GRK2, bead flow cytometry, HTS, primary screen (AID 488847).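 Further: median bead fluorescence of bound FAM aptamer so fluorescent compounds give negative values.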 Particulars: FAM-aptamer displacement from GRK2, at 10 µM, hits give high values. On the technique in general: In flow cytometry, cells or beads pass a laser one at a time.
For the compound `O=C1NC(=O)C(C/C=C/c2ccccc2)C(=O)N1`, the inhibition of aptamer binding is 1% (inactive).
Then `Cc1c(C(=O)O)cccc1-n1c(C)cc(/C=C2\C(=O)NC(=O)N(c3ccc4c(c3)OCO4)C2=O)c1C`, with 75% (active); and `O=C1NC(=O)N(Cc2ccco2)C(=O)/C1=C\c1cccn1CCOc1ccccc1`, with 5% (inactive); and `O=C1NC(=O)N(Cc2ccco2)C(=O)/C1=C\c1ccc(-c2ccc(F)cc2)o1`, with 15% (inactive).
The figure for `Cc1cc(C=C2C(=O)NC(=O)NC2=O)c(C)n1-c1ccncc1` is 2% (inactive).
The figure for `COc1ccc(Br)cc1CNCCc1cccc(Cl)c1` is 0% (inactive); for `CC[N+]1(C)CCCC(OC(=O)C(O)(c2ccccc2)c2ccccc2)C1` (stereo not given) it is 0% (inactive).
For the compound `COc1ccc(N2C(=O)/C(=C/c3ccco3)C(=O)NC2=S)cc1`, the inhibition of aptamer binding is 96% (active).
The figure for `Cc1ccc(-n2c(C)cc(/C=C3\C(=O)NC(=O)N(C)C3=O)c2C)cc1C` is 3% (inactive).
The figure for `CN(C)CC1CCCCC1OC(=O)c1ccc(Cl)c(Cl)c1` (stereo not given) is 0% (inactive).
